Reference: PMC7862700, “An all-to-all approach to the identification of sequence-specific readers for epigenetic DNA modifications on cytosine”

Key:
Assay in all cases: DAPPL (digital affinity profiling via proximity ligation, sequencing); 10 mM Tris-HCl pH 7.5, 50 mM NaCl, 1 mM DTT, 4% glycerol, room temperature, 30 min; GST-TFs on glutathione beads, 16-mer random dsDNA library, 0.1% formaldehyde crosslink after washing; high values mean tight binding
Settings in all cases: protein: recombinant; tags: N-terminal GST; dsDNA, one strand shown
[1] = biological target: T1, FLI1 (Homo sapiens, UniProt Q01543 1-452)
T1 sequence: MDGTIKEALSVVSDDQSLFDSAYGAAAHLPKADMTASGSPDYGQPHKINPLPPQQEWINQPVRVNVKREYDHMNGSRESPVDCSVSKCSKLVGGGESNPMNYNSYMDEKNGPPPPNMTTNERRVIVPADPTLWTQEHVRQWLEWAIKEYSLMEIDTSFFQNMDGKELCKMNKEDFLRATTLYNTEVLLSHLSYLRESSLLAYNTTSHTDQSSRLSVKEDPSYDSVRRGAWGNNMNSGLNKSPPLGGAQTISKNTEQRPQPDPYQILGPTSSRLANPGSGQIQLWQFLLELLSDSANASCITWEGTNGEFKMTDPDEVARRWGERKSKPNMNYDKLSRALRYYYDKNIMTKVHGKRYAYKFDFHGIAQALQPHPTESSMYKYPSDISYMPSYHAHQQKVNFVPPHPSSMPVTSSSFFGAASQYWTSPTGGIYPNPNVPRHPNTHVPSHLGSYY
In short: (§1)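 Binding signal is given per hexamer as its read frequency for a factor divided by its frequency in the tag-only sample. GST-fused human transcription factors were expressed in yeast, captured on glutathione beads, barcoded with DNA and pooled with that sample, then incubated with 200 nmole of a 16-mer random double-stranded DNA library in Tris/NaCl/DTT/glycerol buffer for 30 min at room temperature. The pools were then washed, crosslinked, proximity-ligated, amplified by PCR and sequenced on an Illumina NextSeq500.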

[2] = biological target: T2, ELK1 (Homo sapiens, UniProt P19419 1-428)
T2 sequence: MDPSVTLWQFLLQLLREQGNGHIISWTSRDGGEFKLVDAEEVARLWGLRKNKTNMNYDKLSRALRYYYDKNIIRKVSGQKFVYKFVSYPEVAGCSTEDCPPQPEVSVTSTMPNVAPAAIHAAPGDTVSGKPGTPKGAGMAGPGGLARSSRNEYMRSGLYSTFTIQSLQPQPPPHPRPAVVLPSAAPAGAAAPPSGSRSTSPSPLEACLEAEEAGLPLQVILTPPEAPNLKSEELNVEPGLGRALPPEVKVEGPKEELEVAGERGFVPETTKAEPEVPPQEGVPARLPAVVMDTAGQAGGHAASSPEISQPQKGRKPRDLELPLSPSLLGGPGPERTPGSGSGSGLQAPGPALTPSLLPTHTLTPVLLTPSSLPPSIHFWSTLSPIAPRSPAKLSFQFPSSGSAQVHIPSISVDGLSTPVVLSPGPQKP
In short: as §1

[3] = biological target: T3, GABPA (Homo sapiens, UniProt Q06546 1-454)
T3 sequence: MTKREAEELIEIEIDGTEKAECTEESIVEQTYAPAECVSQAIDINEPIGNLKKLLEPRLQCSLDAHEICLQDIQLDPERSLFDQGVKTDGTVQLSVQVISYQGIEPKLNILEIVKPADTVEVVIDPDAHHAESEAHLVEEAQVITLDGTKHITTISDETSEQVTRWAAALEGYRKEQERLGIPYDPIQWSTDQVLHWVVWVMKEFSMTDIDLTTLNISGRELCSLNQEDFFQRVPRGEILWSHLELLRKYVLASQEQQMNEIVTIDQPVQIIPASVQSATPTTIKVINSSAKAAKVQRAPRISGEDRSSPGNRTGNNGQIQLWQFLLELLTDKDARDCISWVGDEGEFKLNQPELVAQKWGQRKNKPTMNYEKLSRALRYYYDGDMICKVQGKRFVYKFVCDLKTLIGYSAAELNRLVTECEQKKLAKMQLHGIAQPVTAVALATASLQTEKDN
In short: as §1

[4] = biological target: T4, ERG (Homo sapiens, UniProt P11308 1-479)
T4 sequence: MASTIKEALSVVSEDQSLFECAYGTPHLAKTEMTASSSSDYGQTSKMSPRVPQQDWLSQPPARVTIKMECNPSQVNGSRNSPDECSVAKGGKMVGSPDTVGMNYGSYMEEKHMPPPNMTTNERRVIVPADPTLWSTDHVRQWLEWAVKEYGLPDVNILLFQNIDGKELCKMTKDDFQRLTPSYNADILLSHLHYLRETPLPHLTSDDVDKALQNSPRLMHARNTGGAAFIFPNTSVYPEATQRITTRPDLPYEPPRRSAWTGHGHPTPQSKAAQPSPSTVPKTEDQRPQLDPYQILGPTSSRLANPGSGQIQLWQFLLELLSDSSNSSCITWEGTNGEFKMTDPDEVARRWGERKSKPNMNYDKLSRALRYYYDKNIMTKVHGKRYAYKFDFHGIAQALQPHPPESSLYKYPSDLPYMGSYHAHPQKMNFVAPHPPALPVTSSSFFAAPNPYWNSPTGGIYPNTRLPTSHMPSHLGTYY
In short: as §1

[5] = biological target: ELF1 (Homo sapiens, UniProt P32519 1-619)
ELF1, sequence (P32519 whole entry): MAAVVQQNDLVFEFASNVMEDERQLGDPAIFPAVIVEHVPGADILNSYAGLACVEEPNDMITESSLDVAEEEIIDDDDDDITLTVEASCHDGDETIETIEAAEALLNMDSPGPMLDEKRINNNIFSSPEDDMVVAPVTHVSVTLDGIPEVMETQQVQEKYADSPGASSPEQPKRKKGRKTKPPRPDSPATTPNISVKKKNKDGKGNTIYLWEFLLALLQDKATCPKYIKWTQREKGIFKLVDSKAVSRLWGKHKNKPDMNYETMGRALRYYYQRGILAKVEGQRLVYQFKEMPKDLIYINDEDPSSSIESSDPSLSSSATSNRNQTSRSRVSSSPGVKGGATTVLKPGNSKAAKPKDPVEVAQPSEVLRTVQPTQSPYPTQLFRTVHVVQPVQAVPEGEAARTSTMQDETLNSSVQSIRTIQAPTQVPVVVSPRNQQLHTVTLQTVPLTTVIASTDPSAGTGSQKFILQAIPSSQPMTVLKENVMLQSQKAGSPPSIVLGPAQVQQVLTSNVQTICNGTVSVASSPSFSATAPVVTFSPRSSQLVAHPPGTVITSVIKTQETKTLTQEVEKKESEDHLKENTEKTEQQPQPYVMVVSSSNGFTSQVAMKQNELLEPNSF
In short: as §1

[6] = biological target: T5, EHF (Homo sapiens, UniProt Q9NZC4 1-300)
T5 sequence: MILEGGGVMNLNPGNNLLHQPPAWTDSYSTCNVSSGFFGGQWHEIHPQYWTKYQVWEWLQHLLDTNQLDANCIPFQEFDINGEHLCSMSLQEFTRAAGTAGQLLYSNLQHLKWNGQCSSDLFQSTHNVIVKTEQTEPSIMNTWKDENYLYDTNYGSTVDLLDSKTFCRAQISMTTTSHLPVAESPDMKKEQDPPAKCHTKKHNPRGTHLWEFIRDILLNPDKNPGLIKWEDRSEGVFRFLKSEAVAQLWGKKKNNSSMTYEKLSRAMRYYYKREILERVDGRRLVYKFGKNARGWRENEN
In short: as §1

[7] = biological target: SPI1 (Homo sapiens, UniProt P17947 1-270)
In short: as §1

[8] = biological target: SPIB (Homo sapiens, UniProt Q01892 1-262)
SPIB, sequence (Q01892 whole entry): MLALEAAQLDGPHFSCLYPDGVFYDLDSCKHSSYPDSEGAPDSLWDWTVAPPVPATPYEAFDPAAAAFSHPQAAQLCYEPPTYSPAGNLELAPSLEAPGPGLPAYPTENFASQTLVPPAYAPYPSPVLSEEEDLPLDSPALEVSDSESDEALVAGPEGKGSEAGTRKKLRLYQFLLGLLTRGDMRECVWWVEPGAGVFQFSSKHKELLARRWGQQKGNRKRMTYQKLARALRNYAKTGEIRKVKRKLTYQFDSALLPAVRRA
In short: as §1

[9] = biological target: T6, ELK3 (Homo sapiens, UniProt P41970 1-407)
T6 sequence: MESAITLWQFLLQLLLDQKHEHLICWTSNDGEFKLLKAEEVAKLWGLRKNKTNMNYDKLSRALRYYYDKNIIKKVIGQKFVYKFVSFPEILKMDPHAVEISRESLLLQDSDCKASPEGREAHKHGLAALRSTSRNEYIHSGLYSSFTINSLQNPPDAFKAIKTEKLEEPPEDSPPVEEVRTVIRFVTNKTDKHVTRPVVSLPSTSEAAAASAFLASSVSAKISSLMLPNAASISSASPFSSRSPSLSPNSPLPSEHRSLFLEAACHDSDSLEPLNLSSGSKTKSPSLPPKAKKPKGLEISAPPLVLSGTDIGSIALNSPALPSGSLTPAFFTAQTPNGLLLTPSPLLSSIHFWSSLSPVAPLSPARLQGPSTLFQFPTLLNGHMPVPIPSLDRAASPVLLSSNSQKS
In short: as §1

[10] = biological target: T7, FEV (Homo sapiens, UniProt Q99581 1-238)
T7 sequence: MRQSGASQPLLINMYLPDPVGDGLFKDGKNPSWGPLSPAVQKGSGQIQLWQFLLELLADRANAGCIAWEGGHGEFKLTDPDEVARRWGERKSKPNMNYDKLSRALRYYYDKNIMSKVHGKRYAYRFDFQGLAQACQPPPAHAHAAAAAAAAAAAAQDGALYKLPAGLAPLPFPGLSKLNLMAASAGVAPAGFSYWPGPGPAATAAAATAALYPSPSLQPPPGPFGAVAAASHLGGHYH
In short: as §1

[11] = biological target: ETV5 (Homo sapiens, UniProt P41161 1-510)
ETV5, sequence (P41161 whole entry): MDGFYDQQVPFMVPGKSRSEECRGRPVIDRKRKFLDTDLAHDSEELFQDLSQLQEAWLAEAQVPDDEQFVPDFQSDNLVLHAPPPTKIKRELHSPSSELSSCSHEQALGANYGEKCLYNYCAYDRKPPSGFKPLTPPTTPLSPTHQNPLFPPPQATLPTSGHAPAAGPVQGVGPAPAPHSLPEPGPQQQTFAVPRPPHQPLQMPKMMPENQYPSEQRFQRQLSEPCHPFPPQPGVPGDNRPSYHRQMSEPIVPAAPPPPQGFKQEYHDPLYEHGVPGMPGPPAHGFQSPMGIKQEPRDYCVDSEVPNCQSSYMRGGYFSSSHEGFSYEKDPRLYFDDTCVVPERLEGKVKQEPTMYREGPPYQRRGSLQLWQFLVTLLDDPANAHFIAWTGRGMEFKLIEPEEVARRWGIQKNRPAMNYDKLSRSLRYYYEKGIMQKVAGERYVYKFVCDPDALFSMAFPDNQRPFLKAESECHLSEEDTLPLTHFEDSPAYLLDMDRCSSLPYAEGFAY
In short: as §1

[12] = biological target: T8, SPIC (Homo sapiens, UniProt Q8N5J4 1-248)
T8 sequence: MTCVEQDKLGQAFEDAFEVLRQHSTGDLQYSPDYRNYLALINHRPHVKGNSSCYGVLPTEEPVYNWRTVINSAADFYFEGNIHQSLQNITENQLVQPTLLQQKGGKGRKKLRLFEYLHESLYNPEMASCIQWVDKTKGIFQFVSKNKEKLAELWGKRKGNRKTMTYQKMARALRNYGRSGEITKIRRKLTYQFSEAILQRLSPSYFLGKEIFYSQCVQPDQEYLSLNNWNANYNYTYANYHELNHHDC
In short: as §1

[13] = biological target: ELF4 (Homo sapiens, UniProt Q99607 1-663)
ELF4, sequence (Q99607 whole entry): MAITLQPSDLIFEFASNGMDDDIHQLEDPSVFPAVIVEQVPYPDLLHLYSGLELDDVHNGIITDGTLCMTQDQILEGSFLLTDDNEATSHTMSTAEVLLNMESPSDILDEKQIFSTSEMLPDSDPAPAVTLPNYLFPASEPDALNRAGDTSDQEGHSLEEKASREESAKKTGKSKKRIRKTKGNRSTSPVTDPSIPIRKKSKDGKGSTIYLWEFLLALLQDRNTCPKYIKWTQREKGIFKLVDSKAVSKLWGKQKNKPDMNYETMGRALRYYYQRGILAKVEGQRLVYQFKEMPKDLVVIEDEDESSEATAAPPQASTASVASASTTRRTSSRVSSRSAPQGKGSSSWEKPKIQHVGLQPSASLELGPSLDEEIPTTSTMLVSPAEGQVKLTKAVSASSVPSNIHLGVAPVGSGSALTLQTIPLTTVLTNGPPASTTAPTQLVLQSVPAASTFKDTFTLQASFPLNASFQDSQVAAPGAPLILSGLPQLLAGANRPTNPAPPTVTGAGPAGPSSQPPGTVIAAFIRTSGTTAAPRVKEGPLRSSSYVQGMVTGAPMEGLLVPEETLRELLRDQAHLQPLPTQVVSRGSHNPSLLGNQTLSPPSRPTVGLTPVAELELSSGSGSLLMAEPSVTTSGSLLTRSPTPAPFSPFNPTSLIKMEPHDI
In short: as §1

[14] = biological target: ETV1 (Homo sapiens, UniProt P50549 1-477)
ETV1, sequence (P50549 whole entry): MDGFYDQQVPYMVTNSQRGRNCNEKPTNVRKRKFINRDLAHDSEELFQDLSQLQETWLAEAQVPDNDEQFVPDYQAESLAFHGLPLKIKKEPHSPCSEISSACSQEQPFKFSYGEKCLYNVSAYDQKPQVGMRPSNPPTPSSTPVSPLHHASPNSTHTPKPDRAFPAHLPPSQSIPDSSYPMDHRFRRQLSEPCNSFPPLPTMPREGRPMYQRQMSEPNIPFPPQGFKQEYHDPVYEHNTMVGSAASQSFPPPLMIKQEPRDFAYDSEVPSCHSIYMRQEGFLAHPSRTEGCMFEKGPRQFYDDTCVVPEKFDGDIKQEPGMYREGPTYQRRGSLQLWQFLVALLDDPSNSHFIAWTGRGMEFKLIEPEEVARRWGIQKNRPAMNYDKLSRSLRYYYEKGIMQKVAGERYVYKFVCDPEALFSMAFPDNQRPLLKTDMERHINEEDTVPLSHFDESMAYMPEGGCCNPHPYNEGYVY
In short: as §1

[15] = biological target: T9, ERF (Homo sapiens, UniProt P50548 1-548)
T9 sequence: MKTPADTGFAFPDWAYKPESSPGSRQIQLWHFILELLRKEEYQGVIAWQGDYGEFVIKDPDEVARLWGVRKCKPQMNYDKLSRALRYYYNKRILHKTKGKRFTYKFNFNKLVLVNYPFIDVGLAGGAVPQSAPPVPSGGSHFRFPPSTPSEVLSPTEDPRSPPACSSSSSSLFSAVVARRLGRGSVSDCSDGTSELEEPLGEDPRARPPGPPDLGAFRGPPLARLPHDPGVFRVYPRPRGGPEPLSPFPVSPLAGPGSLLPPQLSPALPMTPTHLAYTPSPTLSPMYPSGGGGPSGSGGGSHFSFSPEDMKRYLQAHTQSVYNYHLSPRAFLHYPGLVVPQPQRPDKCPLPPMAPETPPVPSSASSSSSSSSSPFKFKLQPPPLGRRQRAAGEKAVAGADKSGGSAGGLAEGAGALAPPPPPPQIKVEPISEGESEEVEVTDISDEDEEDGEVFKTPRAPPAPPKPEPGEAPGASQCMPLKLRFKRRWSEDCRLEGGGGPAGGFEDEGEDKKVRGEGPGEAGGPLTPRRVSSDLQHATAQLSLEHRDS
In short: as §1

[16] = biological target: T10, ETV3L (Homo sapiens, UniProt Q6ZN32 1-361)
T10 sequence: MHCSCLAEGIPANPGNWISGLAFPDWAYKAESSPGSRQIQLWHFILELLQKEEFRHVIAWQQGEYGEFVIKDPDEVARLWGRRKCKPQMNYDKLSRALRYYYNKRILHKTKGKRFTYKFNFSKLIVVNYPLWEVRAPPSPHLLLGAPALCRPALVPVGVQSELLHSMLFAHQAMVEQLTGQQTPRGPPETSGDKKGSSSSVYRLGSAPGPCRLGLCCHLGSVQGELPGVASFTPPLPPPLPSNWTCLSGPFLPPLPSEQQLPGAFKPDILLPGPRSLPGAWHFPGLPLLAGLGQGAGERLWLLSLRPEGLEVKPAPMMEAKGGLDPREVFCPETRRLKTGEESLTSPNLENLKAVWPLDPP
In short: as §1

[17] = biological target: T11, ETS2 (Homo sapiens, UniProt P15036 1-469)
T11 sequence: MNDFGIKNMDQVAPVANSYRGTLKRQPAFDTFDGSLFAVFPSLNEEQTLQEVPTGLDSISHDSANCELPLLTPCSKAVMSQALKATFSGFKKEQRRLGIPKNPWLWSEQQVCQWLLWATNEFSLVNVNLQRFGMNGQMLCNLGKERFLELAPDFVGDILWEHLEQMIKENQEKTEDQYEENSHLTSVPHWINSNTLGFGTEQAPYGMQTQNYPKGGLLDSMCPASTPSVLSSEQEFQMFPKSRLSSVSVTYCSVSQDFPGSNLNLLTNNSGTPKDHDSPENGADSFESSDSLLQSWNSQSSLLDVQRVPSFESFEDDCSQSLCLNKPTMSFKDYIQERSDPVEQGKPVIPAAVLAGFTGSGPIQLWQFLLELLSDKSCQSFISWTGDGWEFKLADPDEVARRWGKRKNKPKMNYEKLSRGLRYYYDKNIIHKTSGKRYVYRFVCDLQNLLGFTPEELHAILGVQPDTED
In short: as §1

[18] = biological target: T12, ELF5 (Homo sapiens, UniProt Q9UKW6-2 1-255)
T12 sequence: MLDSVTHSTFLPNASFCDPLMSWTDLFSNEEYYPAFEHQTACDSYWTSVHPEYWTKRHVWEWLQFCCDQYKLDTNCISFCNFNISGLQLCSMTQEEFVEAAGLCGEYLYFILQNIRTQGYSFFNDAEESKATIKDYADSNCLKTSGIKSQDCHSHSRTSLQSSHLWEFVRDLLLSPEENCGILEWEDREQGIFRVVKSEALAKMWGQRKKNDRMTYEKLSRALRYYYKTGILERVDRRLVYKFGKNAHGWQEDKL
In short: as §1

[19] = biological target: T13, ETV3 (Homo sapiens, UniProt P41162-2 1-143)
T13 sequence: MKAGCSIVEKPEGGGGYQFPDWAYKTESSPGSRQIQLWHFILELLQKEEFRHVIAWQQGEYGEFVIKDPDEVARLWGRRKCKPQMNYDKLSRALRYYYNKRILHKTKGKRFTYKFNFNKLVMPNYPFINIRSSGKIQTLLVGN
In short: as §1

[20] = biological target: ETV6 (Homo sapiens, UniProt P41212 1-452)
ETV6, sequence (P41212 whole entry): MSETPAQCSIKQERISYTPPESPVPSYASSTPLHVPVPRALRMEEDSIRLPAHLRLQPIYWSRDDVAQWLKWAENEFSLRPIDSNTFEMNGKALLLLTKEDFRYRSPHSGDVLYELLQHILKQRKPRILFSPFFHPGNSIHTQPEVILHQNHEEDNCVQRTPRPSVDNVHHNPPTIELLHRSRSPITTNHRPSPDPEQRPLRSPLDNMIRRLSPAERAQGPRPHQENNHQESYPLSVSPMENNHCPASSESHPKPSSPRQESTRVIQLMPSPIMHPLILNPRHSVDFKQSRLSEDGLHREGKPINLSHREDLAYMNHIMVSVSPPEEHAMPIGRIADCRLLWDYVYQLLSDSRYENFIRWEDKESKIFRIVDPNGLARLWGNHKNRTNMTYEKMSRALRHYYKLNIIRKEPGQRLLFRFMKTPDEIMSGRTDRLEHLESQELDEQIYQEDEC
In short: as §1

## ACGATG
[1]
  binding signal: 1.24 fold enrichment (6-mer frequency, TF over GST control)
[2]
  binding signal: 1.06 fold enrichment (6-mer frequency, TF over GST control)
[3]
  binding signal: 1.17 fold enrichment (6-mer frequency, TF over GST control)
[4]
  binding signal: 1.13 fold enrichment (6-mer frequency, TF over GST control)
[5]
  binding signal: 1.06 fold enrichment (6-mer frequency, TF over GST control)
[6]
  binding signal: 1.16 fold enrichment (6-mer frequency, TF over GST control)
[7]
  binding signal: 1.17 fold enrichment (6-mer frequency, TF over GST control)
[8]
  binding signal: 1.18 fold enrichment (6-mer frequency, TF over GST control)
[9]
  binding signal: 1.17 fold enrichment (6-mer frequency, TF over GST control)
[10]
  binding signal: 1.05 fold enrichment (6-mer frequency, TF over GST control)
[11]
  binding signal: 1.12 fold enrichment (6-mer frequency, TF over GST control)
[12]
  binding signal: 1.03 fold enrichment (6-mer frequency, TF over GST control)
[13]
  binding signal: 1.12 fold enrichment (6-mer frequency, TF over GST control)
[14]
  binding signal: 1.12 fold enrichment (6-mer frequency, TF over GST control)
[15]
  binding signal: 1.09 fold enrichment (6-mer frequency, TF over GST control)
[16]
  binding signal: 1.14 fold enrichment (6-mer frequency, TF over GST control)
[17]
  binding signal: 1.12 fold enrichment (6-mer frequency, TF over GST control)
[18]
  binding signal: 1.01 fold enrichment (6-mer frequency, TF over GST control)
[19]
  binding signal: 1.08 fold enrichment (6-mer frequency, TF over GST control)
[20]
  binding signal: 1.06 fold enrichment (6-mer frequency, TF over GST control)
